# Assay results from PubChem BioAssay (NCATS).
# Inconclusive results are not listed. Active and inactive are the calls of the source. The call rests on the fitted dose curve; in most records, active means well fitted inhibition curve with a large enough effect; inconclusive means small, poorly fitted or top-dose-only effect; inactive means flat fitted curve, though single readings scatter.
# System: NIH3T3
# Assay: qHTS assay to identify novel small-molecules to repurpose for Merkel cell carcinoma treatment (AID 1296009); further: nearly all actives have a fitted effect of over 60% in size
# Conditions: MCC and control cell lines, CellTiter-Glo viability, 72 h; at 44.8 µM (top of the series) unless noted
# Excerpt: MCC is a rare and aggressive neuroendocrine skin cancer with limited treatment options. Approximately 80% of MCCs have the Merkel cell polyomavirus (MCPyV) DNA integrated into the host genome (virus-positive: VP-MCC) and viral oncogenes drive oncogenesis. The remaining MCCs are virus-negative (VN-MCC) and are caused by UV mutagenesis. To identify novel treatments for VP-MCC and/or VN-MCC we screened three VP-MCC cell lines (WAGA, MKL-1, MKL-2), three VN-MCC cell lines (MCC-13, MCC-26, UISO), and four immortalized, non-transformed control cell lines (HaCaT, HEK293T, CRL7250, NIH-3T3) against ~2,400 compounds in the NCGC Pharmaceutical Collection (NPC) and ~1,900 compounds in the Mechanism Interrogation PlatE (MiPE). Using cell viability as a readout (CellTiter-Glo assay) we found both overlapping and distinct drugs that can be repurposed for the treatment of VP-MCC and VN-MCC.
# A high-throughput screen was conducted in 1536-well white flat bottom plates (Corning) on a Kalypsys robotic system. Cell lines WAGA, MKL-1, MKL-2, MCC-13, MCC-26, UISO, HaCaT, HEK293T, CRL7250, and NIH-3T3 were screened against 2 small molecule annotated drug libraries NPC and MIPE in dose response (8 and 11 pt. respectively) measuring cell viability after 72 hours of incubation. […] A 1,536 pintool (Kalypsys) was used to transfer 23 nL of compound in DMSO to the 1,536-well assay plates. After 72 hr incubation at 37 degree celsius, 2.5 uL of CellTiter-Glo (Promega) was dispensed into each well using a BiorapTR. Plates were incubated at room temperature for 10 min, transferred to a ViewLux (PerkinElmer) and the luminescence was recorded using an exposure time of 2 seconds. Relative luminescence units (RLUs) were normalized to in-plate controls (no cells as a positive (cytotoxicity) control, DMSO as negative control) and the normalized data was processed using NCATS in-house software.
row,Structure (SMILES),outcome
1,CCc1[nH]c2ccc(OC)cc2c1CCN(C)C,inactive
2,C[C@]12CC[C@@H](O)C[C@H]1CC[C@@H]1[C@@H]2CC[C@]2(C)C(=O)CC[C@@H]12,inactive
3,C=C(CO)C(=O)O[C@H]1C/C(C)=C/CC/C(CO)=C/[C@H]2OC(=O)C(=C)[C@H]12,inactive
4,C=CC(C)(C)c1[nH]c2cccc3c2c1C[C@@H]1[C@@H]3[C@@H](OC(C)=O)[C@H](C)CN1C,inactive
5,CN1C(=O)N(c2ccc(C#N)c(C(F)(F)F)c2)C(=O)[C@]1(CO)c1ccccc1,inactive
6,CC(=O)OC1CC(O)C(C)(C)C2CC(OC(C)=O)C3(C)C(CCC4(C)C(c5ccoc5)C(=O)C5OC543)C12C (stereo not given),inactive [at 17.4 µM]
7,COC(=O)N1CCN(C(=O)Cc2ccc(Cl)c(Cl)c2)[C@@H](CN2CCCC2)C1,inactive
8,O=C(N1CCOCC1)N1CCN(c2ccc(Cl)cc2)CC1,inactive
9,CCCN1CCO[C@H]2c3cc(O)ccc3OC[C@@H]21,inactive
10,COC1CC(OC2CCC3(C=O)C(CCC4C3CCC3(C)C(C5=CC(=O)OC5)CCC43O)C2)OC(C)C1OC1OC(CO)C(O)C(O)C1O (stereo not given),inactive [at 17.4 µM]
11,C/C=C(\C)C(=O)O[C@H]1[C@H](OC(C)=O)[C@]2(CO)[C@H](O)[C@H](O)[C@]3(C)C(=CCC4[C@@]5(C)CC[C@H](O[C@@H]6O[C@H](C(=O)O)[C@@H](O)[C@H](O[C@@H]7OC[C@H](O)[C@H](O[C@@H]8OC[C@H](O)[C@H](O)[C@H]8O)[C@H]7O)[C@H]6O[C@@H]6O[C@H](CO)[C@@H](O)[C@H](O)[C@H]6O)C(C)(C)C5CC[C@]43C)[C@@H]2CC1(C)C (stereo not given in full),inactive [at 9.27 µM]
12,COC1=CC(=O)O[C@@H](CCc2ccccc2)C1,inactive
13,COC1CC(O[C@H]2CC[C@]3(C=O)C4CC[C@]5(C)[C@@H](C6=CC(=O)OC6)CC[C@]5(O)[C@@H]4CC[C@]3(O)C2)OC(C)C1O[C@@H]1O[C@H](CO)[C@@H](O)[C@H](O)[C@H]1O (stereo not given in full),inactive [at 17.4 µM]
14,COC1=CC(=O)O[C@@H](/C=C/c2ccccc2)C1,inactive
15,CN(C)CCc1c[nH]c2ccc(CN3CCN(C)S3(=O)=O)cc12,inactive
16,CC(C)[C@@H](CN1CC[C@@](C)(c2cccc(O)c2)[C@@H](C)C1)NC(=O)[C@H]1Cc2ccc(O)cc2CN1,inactive
17,CC[C@H]1CN2CC[C@H]1C[C@H]2[C@H](O)c1ccnc2ccc(OC)cc12,inactive
18,COC(=O)C1(C)CCC(=O)C2(C)c3c(O)cc(C(C)C)cc3C(O)C(OC(C)=O)C12 (stereo not given),inactive [at 17.4 µM]
19,CCC1NC(=O)C2C(Cl)C(Cl)CN2C(=O)C(C(C)O)NC(=O)CC(c2ccccc2)NC(=O)C(CO)NC1=O (stereo not given),inactive [at 17.4 µM]
20,Cc1cn(C[C@H](N)C(=O)O)c(=O)n(Cc2cc(-c3ccccc3)sc2C(=O)O)c1=O,inactive

row,Structure (SMILES),outcome
1,C[C@H]1O[C@@H](O[C@H]2C[C@@H](O)[C@]3(CO)C4C(CC[C@]3(O)C2)[C@@]2(O)CC[C@H](C3=CC(=O)OC3)[C@@]2(C)C[C@H]4O)[C@@H](O)[C@@H](O)[C@H]1O (stereo not given in full),inactive [at 17.4 µM]
2,CO[C@H]1[C@H](O)[C@H](O[C@H]2CC[C@]3(C)C4CC[C@]5(C)[C@H](C6=CC(=O)OC6)CC[C@]5(O)C4CC[C@@H]3C2)O[C@@H](C)[C@@H]1O (stereo not given in full),inactive [at 17.4 µM]
3,C[C@@]12C[C@@H](c3ccoc3)OC(=O)C1CC[C@]1(C)[C@H]2[C@H]2C=C[C@]1(O)C(=O)O2 (stereo not given in full),inactive
4,CC[C@H]1CN2CC[C@H]1C[C@@H]2[C@@H](O)c1ccnc2ccc(OC)cc12,inactive
5,CCN1C[C@]2(OC(=O)c3ccccc3NC(C)=O)CC[C@H](OC)[C@@]34[C@@H]2C[C@@H]([C@@H]13)[C@@]1(O)C[C@H](OC)[C@H]2C[C@@H]4[C@]1(O)[C@H]2OC,inactive
6,CN1[C@@H]2CC[C@H]1CC(OC(=O)C1C=Nc3ccccc31)C2 (stereo not given in full),inactive
7,CC(N)Cc1c[nH]c2ccccc12 (stereo not given),inactive
8,CC(C)C1(OO)C=C2C(=O)CC3C(C)(C(=O)O)CCCC3(C)C2CC1 (stereo not given),inactive
9,Oc1ccc2c3c1O[C@H]1[C@H](N(CCCl)CCCl)CC[C@@]4(O)[C@@H](C2)N(CC2CC2)CC[C@]314,inactive [at 9.27 µM]
10,Clc1ccc(N2C[C@H]3CC[C@@H](C2)N3)nn1,inactive
11,C/C=C(\C)C(=O)OC1C(C)OC(OC2C(C)OC(OC3CCC4(C)C(=CCC5C4CCC4(C)C(C(C)OC6OC(COC7OC(CO)C(O)C(O)C7O)C(O)C(O)C6O)CCC54O)C3)CC2OC)C(O)C1OC (stereo not given),inactive [at 9.27 µM]
12,Clc1ccc(OCC2=NCCN2)cc1Cl,inactive
13,CC12CCC3C(CCC4(O)CC(O)CCC34C=O)C1(O)CCC2C1=CC(=O)OC1 (stereo not given),inactive
14,COc1cc(C(=O)O[C@H]2[C@@H]3C=CO[C@@H](O[C@@H]4O[C@H](CO)[C@@H](O)[C@H](O)[C@H]4O)[C@@H]3[C@@]3(CO)O[C@@H]23)ccc1O,inactive [at 17.4 µM]
15,CC(C)(O)[C@H]1O[C@H]2CC[C@@]3(C)[C@@](O)(CC[C@H]4Cc5c([nH]c6ccccc56)[C@@]43C)C2=CC1=O,inactive [at 17.4 µM]
16,CN(C(=O)Cc1ccccc1)C(CN1CCCC1)c1ccccc1 (stereo not given),inactive
17,CC(C)(C)c1cc(C(C)(C)C)c2c(c1)C(O)(C(F)(F)F)C(=O)O2 (stereo not given),inactive
18,CC(=O)OC12C(O)C(C)C3(O)C4C=C(C)C(=O)C4CC(CO)=CC3C1C2(C)C (stereo not given),inactive [at 17.4 µM]
19,COC1CC(OC2CCC3(C)C(CCC4C3CCC3(C)C(C5=CC(=O)OC5)C(OC(C)=O)CC43O)C2)OC(C)C1OC1OC(CO)C(O)C(O)C1O (stereo not given),inactive [at 17.4 µM]
20,CCN1C[C@]2(COC)[C@H](O)C[C@H](OC)[C@]34[C@@H]5C[C@]6(O)[C@H](OC(=O)c7ccccc7)[C@@H]5[C@@](O)([C@H]([C@H](OC)[C@H]23)[C@@H]14)[C@@H](O)[C@@H]6OC,inactive
